Laboratory results: PubChem BioAssay (NCI)
This is part of a sample that, as a whole, favours compounds with a hit. Of some 83,000 tested, about 20% had one in any assay.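 Activity criterion: percent growth below 10, measured after cells in 96-well plates were exposed to a single compound concentration for 48 hours.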 Active and inactive are the calls of the source.

Experiments:
Experiment in all cases: NCI-60 one-dose screen, 48 h (100 = growth as untreated, 0 = no growth, -100 = all killed)
Settings in all cases: 10 µM unless noted
DU-145 prostate = tested on: DU-145 prostate
K-562 leukemia = tested on: K-562 leukemia
MALME-3M melanoma = tested on: MALME-3M melanoma
MDA-MB-231 breast = tested on: MDA-MB-231 breast
RXF 393 renal = tested on: RXF 393 renal
SF-268 CNS = tested on: SF-268 CNS
SF-295 CNS = tested on: SF-295 CNS
SF-539 CNS = tested on: SF-539 CNS
UACC-257 melanoma = tested on: UACC-257 melanoma
M14 melanoma = tested on: M14 melanoma
HCT-15 colon = tested on: HCT-15 colon
HT29 colon = tested on: HT29 colon
SNB-75 CNS = tested on: SNB-75 CNS
SNB-19 CNS = tested on: SNB-19 CNS
U251 CNS = tested on: U251 CNS
SK-MEL-5 melanoma = tested on: SK-MEL-5 melanoma
UACC-62 melanoma = tested on: UACC-62 melanoma
LOX IMVI melanoma = tested on: LOX IMVI melanoma
SK-MEL-28 melanoma = tested on: SK-MEL-28 melanoma
PC-3 prostate = tested on: PC-3 prostate

Measured: growth

Cc1ccc(Oc2c(/C=N/NC(=O)Cn3c(=O)sc4ccccc43)c(C)nn2-c2ccccc2)cc1
inactive: DU-145 prostate 78.1% | K-562 leukemia 27.2% | MALME-3M melanoma 66.5% | MDA-MB-231 breast 72.2% | RXF 393 renal 72.9% | SF-268 CNS 53.3% | SF-295 CNS 42.1% | SF-539 CNS 75.2% | UACC-257 melanoma 73.2% | M14 melanoma 59.2% | HCT-15 colon 42.2% | HT29 colon 31.3% | SNB-75 CNS 53.4% | SNB-19 CNS 61.5% | U251 CNS 42.9% | SK-MEL-5 melanoma 37.7% | UACC-62 melanoma 52.7% | LOX IMVI melanoma 64.7% | SK-MEL-28 melanoma 93.5%

O=C1C(Cl)=C(Nc2ccc3cn[nH]c3c2)C(=O)c2ccccc21
inactive: SF-539 CNS 10.5% | UACC-257 melanoma 19.3% | SNB-19 CNS 76.5%
active: DU-145 prostate -100% | K-562 leukemia -50% | MALME-3M melanoma -88.7% | MDA-MB-231 breast -50.3% | RXF 393 renal -95.9% | SF-268 CNS -98.7% | SF-295 CNS 5.88% | M14 melanoma -83.8% | HCT-15 colon -84.1% | HT29 colon -66.9% | SNB-75 CNS -84.5% | U251 CNS -93.2% | SK-MEL-5 melanoma -99.5% | UACC-62 melanoma -97.9% | LOX IMVI melanoma -87.5% | SK-MEL-28 melanoma -97.7%

O=C1/C(=C/c2cccc(OCc3ccccc3)c2)Oc2cc(OCCN3CCCCC3)ccc21
active: K-562 leukemia -37.8% | HCT-15 colon -37%
inactive: DU-145 prostate 88.1% | MALME-3M melanoma 58.3% | MDA-MB-231 breast 71% | RXF 393 renal 68.6% | SF-268 CNS 81% | SF-295 CNS 95.5% | SF-539 CNS 68.1% | UACC-257 melanoma 94.5% | M14 melanoma 88.6% | HT29 colon 21% | SNB-75 CNS 76% | SNB-19 CNS 83.9% | U251 CNS 61.1% | SK-MEL-5 melanoma 78.6% | UACC-62 melanoma 77.8% | LOX IMVI melanoma 32.1% | SK-MEL-28 melanoma 76.6%

CCOC(=O)c1cc(C(=O)c2ccc(OC)c(OC)c2)n2ccc(-c3ccccn3)cc12
inactive: DU-145 prostate 65.1% | K-562 leukemia 107% | MALME-3M melanoma 49.6% | MDA-MB-231 breast 58.1% | RXF 393 renal 63.9% | SF-268 CNS 25.3% | SF-295 CNS 69.1% | SF-539 CNS 29.6% | UACC-257 melanoma 76.3% | M14 melanoma 101% | HCT-15 colon 83% | HT29 colon 76.4% | SNB-75 CNS 24.1% | SNB-19 CNS 67.8% | U251 CNS 21.7% | SK-MEL-5 melanoma 37.1% | UACC-62 melanoma 83.5% | LOX IMVI melanoma 84.7% | SK-MEL-28 melanoma 71%

N=C(N)c1ccc(-c2ccc(-c3ccc(-c4cccs4)s3)s2)cc1F
inactive: DU-145 prostate 107% | K-562 leukemia 15.9% | MALME-3M melanoma 102% | MDA-MB-231 breast 91.2% | RXF 393 renal 90.3% | SF-268 CNS 98.8% | SF-295 CNS 97.5% | SF-539 CNS 94.7% | UACC-257 melanoma 102% | M14 melanoma 99.4% | HCT-15 colon 84.5% | HT29 colon 72.6% | SNB-75 CNS 84.8% | SNB-19 CNS 91.6% | U251 CNS 101% | SK-MEL-5 melanoma 96.7% | UACC-62 melanoma 97.2% | LOX IMVI melanoma 95.9% | SK-MEL-28 melanoma 101%

CC1(C(=O)O)CCC(N)(C(=O)O)C1(C)C (centres undefined)
inactive: DU-145 prostate 118% | K-562 leukemia 107% | MALME-3M melanoma 113% | MDA-MB-231 breast 108% | RXF 393 renal 126% | SF-268 CNS 112% | SF-295 CNS 97.3% | SF-539 CNS 108% | UACC-257 melanoma 121% | M14 melanoma 110% | HCT-15 colon 106% | HT29 colon 103% | SNB-75 CNS 90% | SNB-19 CNS 105% | U251 CNS 105% | SK-MEL-5 melanoma 107% | UACC-62 melanoma 107% | LOX IMVI melanoma 109%

C[C@@H]1C[C@H]2C(=O)O[C@@H](C)[C@H](NC(=O)[C@H](Cc3cc(F)cc(F)c3)NC(=O)Nc3ccc(Cl)cc3F)C(=O)N3C[C@H](O)C[C@H]3C(=O)N3CCN(C)C[C@H]3C(=O)N[C@@H](C)C(=O)N2C1
inactive: DU-145 prostate 41.3% | K-562 leukemia 27.7% | MALME-3M melanoma 45.4% | MDA-MB-231 breast 27.9% | RXF 393 renal 88.1% | SF-268 CNS 29.1% | SF-295 CNS 38.9% | SF-539 CNS 51.3% | UACC-257 melanoma 19.8% | M14 melanoma 72.9% | HCT-15 colon 107% | HT29 colon 32.5% | SNB-75 CNS 22.8% | SNB-19 CNS 20.3% | U251 CNS 21.1% | SK-MEL-5 melanoma 64.6% | UACC-62 melanoma 31.1% | LOX IMVI melanoma 43.4%

CCCCC(CC)COC(=O)C[N+](C)(C)CCOC(c1ccccc1)c1ccccc1 (centres undefined)
inactive: DU-145 prostate 85.1% | K-562 leukemia 14.6% | MALME-3M melanoma 30.8% | MDA-MB-231 breast 29.3% | SF-268 CNS 49% | SF-295 CNS 74.4% | SF-539 CNS 69.7% | M14 melanoma 20.3% | HCT-15 colon 96.2% | HT29 colon 28.3% | SNB-75 CNS 10.8% | SNB-19 CNS 40.7% | U251 CNS 30.8% | SK-MEL-28 melanoma 11.1%
active: RXF 393 renal -4.09% | UACC-257 melanoma 2.69% | SK-MEL-5 melanoma -79.8% | UACC-62 melanoma -20.1% | LOX IMVI melanoma 1.39%

COc1ccc(/C=C/C(=C/c2c(O)[nH]c3cc(Br)ccc23)N=O)cc1
inactive: DU-145 prostate 114% | K-562 leukemia 89.1% | MALME-3M melanoma 95.4% | MDA-MB-231 breast 101% | RXF 393 renal 130% | SF-268 CNS 107% | SF-295 CNS 107% | SF-539 CNS 99.4% | UACC-257 melanoma 114% | M14 melanoma 115% | HCT-15 colon 113% | HT29 colon 114% | SNB-75 CNS 113% | SNB-19 CNS 109% | U251 CNS 105% | SK-MEL-5 melanoma 103% | UACC-62 melanoma 102% | LOX IMVI melanoma 90.8% | SK-MEL-28 melanoma 120%

COc1ccc(N(c2nc(-c3ccc([N+](=O)[O-])cc3)cs2)C(C)C)cc1
inactive: DU-145 prostate 86.1% | K-562 leukemia 55.1% | MALME-3M melanoma 94.6% | MDA-MB-231 breast 73.9% | RXF 393 renal 102% | SF-268 CNS 83.5% | SF-295 CNS 89.8% | SF-539 CNS 88.7% | UACC-257 melanoma 80.5% | M14 melanoma 89.9% | HCT-15 colon 88% | HT29 colon 97.2% | SNB-75 CNS 103% | SNB-19 CNS 89.9% | U251 CNS 90.3% | SK-MEL-5 melanoma 78.9% | UACC-62 melanoma 68.4% | LOX IMVI melanoma 80.9% | SK-MEL-28 melanoma 103%

CCN(CC)CCCNCc1cc(-c2ccccc2)nc2ccccc12
active: M14 melanoma 4.63% | LOX IMVI melanoma 9.8%
inactive: DU-145 prostate 16.6% | K-562 leukemia 24.3% | MALME-3M melanoma 50.7% | MDA-MB-231 breast 31.3% | RXF 393 renal 77.8% | SF-268 CNS 39.8% | SF-295 CNS 70.2% | SF-539 CNS 32.7% | UACC-257 melanoma 80% | HCT-15 colon 15.3% | HT29 colon 55.1% | SNB-75 CNS 73.6% | SNB-19 CNS 82.5% | U251 CNS 21.5% | SK-MEL-5 melanoma 69.6% | UACC-62 melanoma 95.6% | SK-MEL-28 melanoma 92.7%

COc1ccc2nc3cc(Cl)ccc3c(Nc3ccc(O)cc3)c2c1
inactive: DU-145 prostate 48.4% | K-562 leukemia 54.8% | MALME-3M melanoma 83.5% | MDA-MB-231 breast 84.4% | RXF 393 renal 83.2% | SF-268 CNS 72.8% | SF-295 CNS 84.9% | SF-539 CNS 80.8% | UACC-257 melanoma 102% | M14 melanoma 94.8% | HCT-15 colon 52.9% | HT29 colon 57.9% | SNB-75 CNS 89.6% | U251 CNS 70.5% | PC-3 prostate 89.2% | SK-MEL-5 melanoma 88.6% | UACC-62 melanoma 80.4% | LOX IMVI melanoma 43.5% | SK-MEL-28 melanoma 107%

CC1(C)CC[C@]2(C(=O)OC(=O)[C@]34CCC(C)(C)C[C@@H]3C3=CC[C@@H]5[C@@]6(C)CCC(=O)C(C)(C)[C@@H]6CC[C@@]5(C)[C@]3(C)CC4)CC[C@]3(C)C(=CC[C@@H]4[C@@]5(C)CCC(=O)C(C)(C)[C@@H]5CC[C@]43C)[C@H]2C1
inactive: DU-145 prostate 77.4% [100 µM] | K-562 leukemia 36.4% [100 µM] | MALME-3M melanoma 81.2% [100 µM] | MDA-MB-231 breast 45.7% [100 µM] | RXF 393 renal 62.6% [100 µM] | SF-268 CNS 63.4% [100 µM] | SF-295 CNS 76.5% [100 µM] | SF-539 CNS 61.6% [100 µM] | UACC-257 melanoma 69% [100 µM] | M14 melanoma 77.9% [100 µM] | HCT-15 colon 73.6% [100 µM] | HT29 colon 44.8% [100 µM] | SNB-75 CNS 15.8% [100 µM] | U251 CNS 64.6% [100 µM] | PC-3 prostate 36.6% [100 µM] | SK-MEL-5 melanoma 25% [100 µM] | UACC-62 melanoma 49.9% [100 µM] | LOX IMVI melanoma 64.6% [100 µM] | SK-MEL-28 melanoma 81.7% [100 µM]

c1ccc2c(c1)CN(CCCN1CCOCC1)C2
inactive: DU-145 prostate 107% | K-562 leukemia 104% | MALME-3M melanoma 99.7% | MDA-MB-231 breast 107% | RXF 393 renal 117% | SF-268 CNS 103% | SF-295 CNS 97.9% | SF-539 CNS 98.9% | UACC-257 melanoma 93.9% | M14 melanoma 97% | HCT-15 colon 102% | HT29 colon 107% | SNB-75 CNS 89.7% | U251 CNS 97.8% | PC-3 prostate 96.4% | SK-MEL-5 melanoma 99.1% | UACC-62 melanoma 96.7% | LOX IMVI melanoma 107% | SK-MEL-28 melanoma 105%
